# Unmarked numbers belong to inactive results.
# Experiments:
# Assay in all cases: log2 ratio of Biotin-Ahx-Ub-VS probe labelling (fragment/DMSO); higher = less target engagement (more negative = stronger competition), active = hit call of the paper (q ≤ 0.05, log2 ratio ≤ -1)
# Details in all cases: compound concentration: 200 uM; treatment time: 3 h
# [1] = biological target: T1, USP19 (UniProt O94966)
# T1 sequence (whole entry): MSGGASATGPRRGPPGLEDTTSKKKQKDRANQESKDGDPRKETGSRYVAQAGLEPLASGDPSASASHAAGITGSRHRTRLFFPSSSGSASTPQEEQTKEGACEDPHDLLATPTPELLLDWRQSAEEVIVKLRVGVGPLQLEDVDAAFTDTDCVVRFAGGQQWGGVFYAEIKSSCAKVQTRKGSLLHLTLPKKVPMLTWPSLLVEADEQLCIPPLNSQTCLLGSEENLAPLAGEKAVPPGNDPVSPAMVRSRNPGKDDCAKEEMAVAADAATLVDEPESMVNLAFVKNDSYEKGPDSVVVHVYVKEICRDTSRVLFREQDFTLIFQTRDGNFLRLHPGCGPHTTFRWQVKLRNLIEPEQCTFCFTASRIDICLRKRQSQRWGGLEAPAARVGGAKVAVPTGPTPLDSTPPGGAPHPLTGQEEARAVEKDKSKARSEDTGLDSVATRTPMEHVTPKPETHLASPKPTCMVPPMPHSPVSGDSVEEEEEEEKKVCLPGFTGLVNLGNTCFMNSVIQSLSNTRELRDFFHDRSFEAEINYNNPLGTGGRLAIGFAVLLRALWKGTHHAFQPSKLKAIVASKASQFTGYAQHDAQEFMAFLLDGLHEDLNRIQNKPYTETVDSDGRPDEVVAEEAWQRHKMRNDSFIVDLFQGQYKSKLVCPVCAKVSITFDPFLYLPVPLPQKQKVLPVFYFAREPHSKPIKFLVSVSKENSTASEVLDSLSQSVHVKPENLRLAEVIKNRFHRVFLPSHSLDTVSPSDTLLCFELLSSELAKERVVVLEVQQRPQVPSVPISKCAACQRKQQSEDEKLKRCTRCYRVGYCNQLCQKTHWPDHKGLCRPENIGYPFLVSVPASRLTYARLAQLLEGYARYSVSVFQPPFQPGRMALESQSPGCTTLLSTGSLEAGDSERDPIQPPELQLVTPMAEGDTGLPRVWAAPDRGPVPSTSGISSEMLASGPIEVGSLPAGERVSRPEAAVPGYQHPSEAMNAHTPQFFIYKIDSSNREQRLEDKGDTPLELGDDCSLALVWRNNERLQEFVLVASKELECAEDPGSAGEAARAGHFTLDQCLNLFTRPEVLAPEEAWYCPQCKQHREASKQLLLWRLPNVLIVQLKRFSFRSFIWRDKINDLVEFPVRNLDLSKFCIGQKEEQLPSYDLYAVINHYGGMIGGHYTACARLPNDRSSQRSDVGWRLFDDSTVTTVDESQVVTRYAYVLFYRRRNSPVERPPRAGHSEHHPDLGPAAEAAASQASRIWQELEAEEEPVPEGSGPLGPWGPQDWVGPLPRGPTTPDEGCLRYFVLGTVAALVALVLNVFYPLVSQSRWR
# Method in brief: (§1)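 Average log2 ratios of fragment over vehicle were obtained by unpaired t-test from global-median-normalised Spectronaut label-free quantities. Proteins with ≥2 unique peptides were included. HEK293T lysate (495 µg per sample) was treated in triplicate with fragment at 200 µM or vehicle for 3 h, then with Biotin-Ahx-Ub-VS at 0.5 µM final for 1 h, and labelled DUBs were NeutrAvidin-enriched and run by diaPASEF LC-MS/MS.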
# [2] = biological target: T2, USP22 (UniProt Q9UPT9)
# T2 sequence (whole entry): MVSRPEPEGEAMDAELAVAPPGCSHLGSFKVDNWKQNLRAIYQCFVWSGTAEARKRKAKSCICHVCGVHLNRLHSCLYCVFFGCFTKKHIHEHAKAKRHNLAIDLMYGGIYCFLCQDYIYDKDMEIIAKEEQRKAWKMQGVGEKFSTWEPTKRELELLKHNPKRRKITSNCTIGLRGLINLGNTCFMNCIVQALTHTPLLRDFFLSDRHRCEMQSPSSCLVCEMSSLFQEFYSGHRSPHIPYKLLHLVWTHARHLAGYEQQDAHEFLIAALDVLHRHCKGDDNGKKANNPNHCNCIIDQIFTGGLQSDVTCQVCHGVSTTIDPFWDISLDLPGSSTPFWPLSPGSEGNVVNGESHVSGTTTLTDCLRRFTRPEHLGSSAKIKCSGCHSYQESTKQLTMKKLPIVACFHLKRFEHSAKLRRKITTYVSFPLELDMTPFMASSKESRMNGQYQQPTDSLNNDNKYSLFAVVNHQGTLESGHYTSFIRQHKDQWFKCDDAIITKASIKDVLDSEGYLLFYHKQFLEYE
# Method in brief: as §1
# [3] = biological target: USP24 (UniProt Q9UPU5)
# USP24, sequence (Q9UPU5 whole entry): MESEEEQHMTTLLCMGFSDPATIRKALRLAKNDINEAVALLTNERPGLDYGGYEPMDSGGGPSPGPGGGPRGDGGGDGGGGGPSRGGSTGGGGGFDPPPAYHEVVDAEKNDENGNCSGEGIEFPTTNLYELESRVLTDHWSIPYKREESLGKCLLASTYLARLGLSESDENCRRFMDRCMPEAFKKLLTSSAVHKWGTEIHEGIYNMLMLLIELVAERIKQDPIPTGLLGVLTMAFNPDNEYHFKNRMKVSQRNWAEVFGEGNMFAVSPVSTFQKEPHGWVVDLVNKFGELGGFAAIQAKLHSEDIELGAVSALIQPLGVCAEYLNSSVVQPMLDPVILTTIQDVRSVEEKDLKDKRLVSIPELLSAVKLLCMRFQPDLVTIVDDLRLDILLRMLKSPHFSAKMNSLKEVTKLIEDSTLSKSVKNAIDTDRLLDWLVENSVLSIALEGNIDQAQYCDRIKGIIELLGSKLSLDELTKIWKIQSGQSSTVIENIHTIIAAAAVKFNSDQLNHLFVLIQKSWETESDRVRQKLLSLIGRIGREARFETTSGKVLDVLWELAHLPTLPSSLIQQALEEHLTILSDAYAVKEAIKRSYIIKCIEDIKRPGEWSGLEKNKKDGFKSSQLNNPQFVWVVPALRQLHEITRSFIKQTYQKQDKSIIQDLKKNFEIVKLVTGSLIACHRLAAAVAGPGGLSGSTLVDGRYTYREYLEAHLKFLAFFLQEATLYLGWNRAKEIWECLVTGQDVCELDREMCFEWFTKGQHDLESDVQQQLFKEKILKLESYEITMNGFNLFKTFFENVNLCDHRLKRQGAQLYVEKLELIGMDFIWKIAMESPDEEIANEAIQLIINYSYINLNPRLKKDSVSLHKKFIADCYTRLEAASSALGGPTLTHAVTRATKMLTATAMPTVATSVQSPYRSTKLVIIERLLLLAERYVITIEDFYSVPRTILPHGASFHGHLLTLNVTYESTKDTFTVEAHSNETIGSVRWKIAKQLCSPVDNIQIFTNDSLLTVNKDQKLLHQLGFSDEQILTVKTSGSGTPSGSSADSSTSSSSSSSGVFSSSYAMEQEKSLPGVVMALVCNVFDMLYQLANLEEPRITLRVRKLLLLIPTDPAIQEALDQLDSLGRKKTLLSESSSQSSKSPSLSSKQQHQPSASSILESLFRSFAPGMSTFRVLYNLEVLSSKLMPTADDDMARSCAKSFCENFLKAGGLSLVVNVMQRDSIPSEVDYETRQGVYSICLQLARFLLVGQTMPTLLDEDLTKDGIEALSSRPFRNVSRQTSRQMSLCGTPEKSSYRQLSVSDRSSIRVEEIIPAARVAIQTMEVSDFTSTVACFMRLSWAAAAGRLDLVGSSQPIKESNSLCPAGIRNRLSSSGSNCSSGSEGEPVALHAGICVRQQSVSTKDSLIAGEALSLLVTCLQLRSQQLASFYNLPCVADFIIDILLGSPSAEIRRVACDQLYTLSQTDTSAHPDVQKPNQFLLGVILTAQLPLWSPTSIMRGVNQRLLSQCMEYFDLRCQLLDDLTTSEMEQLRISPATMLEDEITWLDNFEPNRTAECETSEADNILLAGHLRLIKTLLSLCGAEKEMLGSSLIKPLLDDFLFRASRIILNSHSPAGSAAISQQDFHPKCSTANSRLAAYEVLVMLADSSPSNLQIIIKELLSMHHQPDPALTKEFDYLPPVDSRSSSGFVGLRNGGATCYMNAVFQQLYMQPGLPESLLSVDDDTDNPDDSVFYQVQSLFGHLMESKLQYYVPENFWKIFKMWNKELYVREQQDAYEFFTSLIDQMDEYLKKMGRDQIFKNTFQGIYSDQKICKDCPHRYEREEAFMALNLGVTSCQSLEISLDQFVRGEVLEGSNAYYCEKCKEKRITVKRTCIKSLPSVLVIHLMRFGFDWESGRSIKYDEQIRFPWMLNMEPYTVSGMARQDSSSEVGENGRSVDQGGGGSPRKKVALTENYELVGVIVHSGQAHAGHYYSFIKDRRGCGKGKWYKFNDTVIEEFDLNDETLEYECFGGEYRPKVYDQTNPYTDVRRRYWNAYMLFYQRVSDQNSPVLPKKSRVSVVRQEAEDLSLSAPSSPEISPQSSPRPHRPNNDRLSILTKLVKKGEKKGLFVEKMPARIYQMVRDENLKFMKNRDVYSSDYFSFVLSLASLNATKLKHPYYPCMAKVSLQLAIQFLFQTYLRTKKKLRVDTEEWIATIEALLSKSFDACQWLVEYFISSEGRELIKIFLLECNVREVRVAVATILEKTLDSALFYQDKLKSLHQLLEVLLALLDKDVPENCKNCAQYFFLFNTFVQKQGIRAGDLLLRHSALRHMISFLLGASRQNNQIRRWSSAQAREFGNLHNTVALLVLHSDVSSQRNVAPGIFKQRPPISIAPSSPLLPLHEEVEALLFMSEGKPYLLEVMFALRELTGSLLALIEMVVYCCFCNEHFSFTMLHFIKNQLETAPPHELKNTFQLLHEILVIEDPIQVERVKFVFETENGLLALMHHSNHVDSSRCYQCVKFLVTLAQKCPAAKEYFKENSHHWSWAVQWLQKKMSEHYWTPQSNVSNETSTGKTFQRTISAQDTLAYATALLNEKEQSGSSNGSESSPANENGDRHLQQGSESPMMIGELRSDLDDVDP
# Method in brief: as §1
# [4] = biological target: T3, USP25 (UniProt Q9UHP3)
# T3 sequence (whole entry): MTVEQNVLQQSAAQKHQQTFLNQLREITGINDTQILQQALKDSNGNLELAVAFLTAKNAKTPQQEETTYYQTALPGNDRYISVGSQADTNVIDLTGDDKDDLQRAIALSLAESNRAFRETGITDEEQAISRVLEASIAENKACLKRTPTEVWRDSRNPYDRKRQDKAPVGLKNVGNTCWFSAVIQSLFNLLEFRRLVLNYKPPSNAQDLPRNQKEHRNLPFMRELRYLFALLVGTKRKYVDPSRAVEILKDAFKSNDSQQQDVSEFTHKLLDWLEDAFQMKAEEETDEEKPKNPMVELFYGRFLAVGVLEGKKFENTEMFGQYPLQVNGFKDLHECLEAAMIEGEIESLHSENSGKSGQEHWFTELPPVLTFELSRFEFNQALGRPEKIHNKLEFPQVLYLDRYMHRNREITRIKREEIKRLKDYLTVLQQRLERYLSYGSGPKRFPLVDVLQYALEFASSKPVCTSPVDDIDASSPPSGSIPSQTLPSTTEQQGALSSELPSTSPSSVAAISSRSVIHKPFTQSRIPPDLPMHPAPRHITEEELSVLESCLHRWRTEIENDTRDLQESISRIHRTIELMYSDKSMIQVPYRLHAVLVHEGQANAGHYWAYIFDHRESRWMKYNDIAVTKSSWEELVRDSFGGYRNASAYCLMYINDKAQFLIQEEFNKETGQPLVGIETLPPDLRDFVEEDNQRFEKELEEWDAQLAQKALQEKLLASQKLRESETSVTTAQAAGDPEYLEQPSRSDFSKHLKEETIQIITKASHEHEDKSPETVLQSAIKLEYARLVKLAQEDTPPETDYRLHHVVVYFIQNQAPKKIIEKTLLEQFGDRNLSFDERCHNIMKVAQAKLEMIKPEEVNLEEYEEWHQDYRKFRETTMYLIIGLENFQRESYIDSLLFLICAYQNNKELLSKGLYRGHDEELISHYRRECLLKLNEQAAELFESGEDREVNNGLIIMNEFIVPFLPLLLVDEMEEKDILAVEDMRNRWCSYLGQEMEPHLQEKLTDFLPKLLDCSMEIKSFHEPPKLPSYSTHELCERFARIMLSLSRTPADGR
# Method in brief: as §1
# [5] = biological target: T4, USP28 (UniProt Q96RU2)
# T4 sequence (whole entry): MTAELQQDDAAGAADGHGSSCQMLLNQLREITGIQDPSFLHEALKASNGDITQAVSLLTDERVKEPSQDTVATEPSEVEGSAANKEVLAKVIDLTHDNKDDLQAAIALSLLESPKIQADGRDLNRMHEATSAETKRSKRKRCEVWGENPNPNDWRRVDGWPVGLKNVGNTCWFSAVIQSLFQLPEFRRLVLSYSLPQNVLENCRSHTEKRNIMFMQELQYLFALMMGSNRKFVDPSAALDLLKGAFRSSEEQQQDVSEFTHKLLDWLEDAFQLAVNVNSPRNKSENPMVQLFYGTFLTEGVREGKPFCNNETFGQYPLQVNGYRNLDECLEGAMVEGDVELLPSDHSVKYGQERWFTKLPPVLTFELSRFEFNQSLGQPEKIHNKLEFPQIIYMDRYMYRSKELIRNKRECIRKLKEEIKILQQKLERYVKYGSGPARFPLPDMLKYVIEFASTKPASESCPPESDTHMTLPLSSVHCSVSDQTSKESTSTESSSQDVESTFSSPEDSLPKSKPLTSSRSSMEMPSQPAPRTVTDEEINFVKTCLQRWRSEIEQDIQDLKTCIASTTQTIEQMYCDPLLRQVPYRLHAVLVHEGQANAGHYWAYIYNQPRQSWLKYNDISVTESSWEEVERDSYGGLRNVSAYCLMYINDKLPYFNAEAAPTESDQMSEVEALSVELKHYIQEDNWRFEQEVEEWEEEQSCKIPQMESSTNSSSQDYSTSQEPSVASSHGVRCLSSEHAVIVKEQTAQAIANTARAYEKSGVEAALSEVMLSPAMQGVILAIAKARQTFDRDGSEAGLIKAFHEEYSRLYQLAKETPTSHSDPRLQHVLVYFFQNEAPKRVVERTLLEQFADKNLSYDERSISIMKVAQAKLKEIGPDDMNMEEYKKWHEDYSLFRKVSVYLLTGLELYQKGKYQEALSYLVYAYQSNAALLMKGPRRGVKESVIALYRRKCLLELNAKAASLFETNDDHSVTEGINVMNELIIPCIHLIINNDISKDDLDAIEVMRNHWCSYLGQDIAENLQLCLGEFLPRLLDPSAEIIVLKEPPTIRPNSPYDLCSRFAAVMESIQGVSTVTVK
# Method in brief: as §1
smiles,measurement,setting,value
O=C(CCl)N1CCOC(c2cccc(F)c2)C1 (stereo not given),log2 ratio of Biotin-Ahx-Ub-VS probe labelling,[1],-0.335
same,log2 ratio of Biotin-Ahx-Ub-VS probe labelling,[2],-0.24
same,log2 ratio of Biotin-Ahx-Ub-VS probe labelling,[3],-1.13 (active)
same,log2 ratio of Biotin-Ahx-Ub-VS probe labelling,[4],-0.541
same,log2 ratio of Biotin-Ahx-Ub-VS probe labelling,[5],-0.953
